# Compound activity deposited in PubChem by National Center for Advancing Translational Sciences (NCATS).
# Most compounds without a hit are left out; they make up all but 19% or so of the library.
# HepG2 tox: counter-screen for TGF-b inhibitors: cytotoxicity in HepG2 cells | AID 588856 | hit rate 0.76% among 410,000 | HepG2 CAGA-GFP viability, ATP luminescence, 18 h | Potency, µM (highest dose often 46.1 µM), for inactives: at the highest dose activity change, negative = cytotoxicity, actives largely listed as cytotoxic; note: potency is the fitted concentration of half-maximal effect
#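 HepG2 CAGA-GFP cells (1000/well, DMEM with 1% FBS) received compound, then TGF-beta at 500 pg/mL final, and were incubated 18 hours at 37 degrees C. Viability was read by CellTiter-Glo luminescence. Media-only wells were set as complete cell-killing and DMSO as no toxicity.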
# IL-1B inflam inh: blocks inflammasome-driven IL-1 beta release | THP-1 LPS/ATP IL-1B secretion, AlphaLISA, 16 h; hits give low values | activity change, % at 57.5 µM | hit rate 4.7% among 360,000; in the data active = activity change below about -50%; inconclusive = mostly about -30% to -49%; note: % is set by controls: 0 for no effect and ±100 for the full control effect
#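 THP-1 cells pretreated 1 hr with compounds (up to 57.5 uM final), then stimulated with LPS (250 ng/mL final) plus ATP (1.25 mM final); secreted IL-1B measured by AlphaLISA after 16 hr, decreased signal indicating inhibition.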
# DT40 TDP1 no CPT: qHTS for Inhibitors of human tyrosyl-DNA phosphodiesterase 1 (TDP1): qHTS in cells in absence of CPT; DT40 Tdp1-/- hTDP1 cells, no CPT, ATP luminescence, 48 h; Potency, µM (series often up to 46.2 µM), inactives show at the top dose activity change, negative = growth inhibition, usual class: inhibitors; hit rate 15% among 420,000; AID 686978, 2013; note: potency is the fitted concentration of half-maximal effect; % is set by controls: 0 for no effect and ±100 for the full control effect; nearly all actives have a fitted effect of over 55% in size
#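 DT40 Tdp1-/-;hTDP1 cells, no CPT (DMSO vehicle only), 400 cells/well; compounds pin-transferred; ≥48 hr, 37 °C; CellTiter-Glo 30 min RT dark, luminescence read.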
# TGFb inhibitor: inhibitors of TGF-b signaling; Potency, µM (top dose mostly 46.1 µM), for inactives: at the highest dose activity, negative = inhibition, hits mostly inhibitors; HepG2 CAGA-GFP TGF-b/SMAD3 reporter, GFP fluorescence, 18 h; TGF-beta stimulated, 500 pg/mL final; hit rate 1.2% among 410,000; note: potency is the fitted concentration of half-maximal effect; % is set by controls: 0 for no effect and ±100 for the full control effect; nearly all actives have a fitted effect of over 65% in size
#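 Inhibition of TGF-beta-driven CAGA-GFP reporter expression in HEPG2 cells is measured by cellular GFP fluorescence after 18 h stimulation with 500 pg/mL recombinant TGF-beta in 1% FBS medium at 37 degrees C.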
# TDP1 cell CPT: DT40-hTDP1 cell growth loss with CPT | hit rate 12% among 420,000 | AID 686979 | chicken DT40 Tdp1-/-;hTDP1 cells + 20 nM CPT, ATP luminescence, 48 h | Potency, µM (series often up to 46.2 µM), without a hit: at the top dose activity change, negative = growth inhibition, hits mostly inhibitors; note: potency is the fitted concentration of half-maximal effect; % is set by controls: 0 for no effect and ±100 for the full control effect; nearly all actives have a fitted effect of over 55% in size
#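 Cell growth measured by CellTiter-Glo luminescence after a minimum 48 h, 37 C compound exposure with 20 nM CPT in Tdp1-knockout DT40 cells stably expressing hTDP1, seeded 400/well; qHTS titration format.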
# TDP1 block: inhibitors of human tyrosyl-DNA phosphodiesterase TDP1; Q9NUW8; recombinant TDP1, AlphaScreen DNA substrate cleavage; Potency, µM (series often up to 130 µM), for the others: at the top dose activity change, negative = inhibition, most hits filed as inhibitors; hit rate 0.28% among 350,000; AID 485290; note: potency is the fitted concentration of half-maximal effect; % is set by controls: 0 for no effect and ±100 for the full control effect; nearly all actives have a fitted effect of over 40% in size
# Target sequence (Q9NUW8 whole entry, looked up): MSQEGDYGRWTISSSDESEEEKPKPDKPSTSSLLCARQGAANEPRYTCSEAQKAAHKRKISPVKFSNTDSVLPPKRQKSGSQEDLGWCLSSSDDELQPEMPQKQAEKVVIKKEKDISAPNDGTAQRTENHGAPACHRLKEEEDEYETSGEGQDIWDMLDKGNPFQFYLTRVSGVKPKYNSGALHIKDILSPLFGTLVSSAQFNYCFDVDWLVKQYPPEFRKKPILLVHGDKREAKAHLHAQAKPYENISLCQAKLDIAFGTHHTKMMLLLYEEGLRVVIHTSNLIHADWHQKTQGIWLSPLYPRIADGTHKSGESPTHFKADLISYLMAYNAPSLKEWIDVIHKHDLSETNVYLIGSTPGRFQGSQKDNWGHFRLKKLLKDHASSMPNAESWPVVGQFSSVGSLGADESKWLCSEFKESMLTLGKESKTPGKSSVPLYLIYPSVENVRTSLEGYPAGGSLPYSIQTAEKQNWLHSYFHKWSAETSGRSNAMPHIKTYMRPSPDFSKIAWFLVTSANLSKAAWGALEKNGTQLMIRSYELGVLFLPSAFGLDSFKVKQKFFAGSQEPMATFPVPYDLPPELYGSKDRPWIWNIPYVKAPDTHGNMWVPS
#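 Tdp1 1 nM final; 15 min RT w/ cpd; substrate 15 nM, 5 min; beads 10 ug/ml, 10 min; AlphaScreen read. Neg ctrl: no enzyme.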
# The depositor's hits bear a star; ? = inconclusive; . = no result shown; [ ] = another dose, or the depositor's remark. Unless noted, calls come from the whole dose curve; as a rule, active = well fitted curve in the direction sought with a large enough effect; inconclusive = small, poorly fitted or top-dose-only effect, or another doubt; inactive = no such curve, though single readings can be large; an effect the other way counts as inactive or inconclusive.
SMILES,HepG2 tox,IL-1B inflam inh,DT40 TDP1 no CPT,TGFb inhibitor,TDP1 cell CPT,TDP1 block
CCN(CC)C(=O)c1ccc(-c2nnc(Nc3ccc(C(=O)NC)cc3)c3ccccc23)cc1,6%,-25,?,1%,15µM*,.
Cc1nc(N2CCN(C)CC2)c2cc(-c3ccccc3)sc2n1,3%,-28,-27%,3%,-3%,5%
CN(CC(=O)Nc1ccc(Cl)c(C(F)(F)F)c1)C(=O)c1cc(-c2ccncc2)nc2ccccc12,24%,-96*,18µM*,2%,?,.
CCOC(=O)c1c(NC(=O)CCN2CCOCC2)sc2c1CC(C)(C)OC2,-24%,0,?,5%,3%,1%
CCOC(=O)c1ccccc1NC(=O)N1CCN(Cc2cc(=O)n3nc(-c4ccccc4)sc3n2)CC1,0%,.,-5%,2%,-2%,0%
O=C(CCS(=O)(=O)c1ccccc1)N(Cc1cccnc1)c1nc2ccc(Cl)cc2s1,8%,.,13µM*,15%,5.8µM*,5%
CC(C)(C)c1ccc(S(=O)(=O)NC(=O)C2(C)CCN2C(=O)C2(c3ccc(Cl)cc3)CC2)cc1 (configuration not stated),-38%,31,-26%,?,?,.
CCCCCCCCN1C(=O)[C@H](CC(=O)N2CCN(C(=O)OCC)CC2)C[C@@]2(C(=O)OCC)CCCC=C12,.,-22,?,.,16µM*,.
COc1cccc(N2CCN(C(=O)c3cc4cc5cc(C)ccc5nc4s3)CC2)c1,-8%,.,-28%,?,-23%,3%
CCc1nnc(NC(=O)CSc2nnc(C(C)NC(=O)c3ccccc3)n2C)s1 (configuration not stated),-13%,-2,-6%,11%,-2%,2%[0.0935 µM]
CC1=C(c2ccc(F)cc2)S(=O)(=O)NC1=NCc1ccccc1F,-14%,.,?,-27%,?,4%
CCOCCCNC(=O)Cn1cnc2c(cnn2-c2ccc(C)c(C)c2)c1=O,-1%,29,?,1%,?,2%
COc1cc2ncnc(NCc3cccc(Cl)c3)c2cc1OC,-23%,-25,15µM*,?,15µM*,5%
COc1ccc(OCc2nc3ccc(S(=O)(=O)Nc4ccccc4Cl)cc3[nH]2)cc1,-19%,-51*,?,-3%,?,6%
CNC(=S)N/N=C/c1c(C(=O)OC)cnn1-c1ccc(F)cc1F,-55%,2,16µM*,-14%,?,7%
Cc1ccccc1NC(=O)c1ccccc1NC(=O)Cc1cccc2ccccc12,-7%,-5,?,-16%,-25%,3%
COc1cc2ncnc(NCc3ccccc3)c2cc1OC,5%,?,?,-8%,?,6%
CN1CCN(Cc2nc3ccccc3c(=O)n2Cc2nc(-c3ccc([N+](=O)[O-])cc3)cs2)CC1,11µM*,-97*,5.8µM*,16µM*,18µM*,5%
CN(C)c1ccc(C(C(=O)NCC2CCCO2)N(Cc2ccccc2)C(=O)c2snc(C(N)=O)c2N)cc1 (configuration not stated),-18%,-11,18µM*,?,10µM*,.
CCCn1c(-c2cccs2)nc2nc3ccccc3nc21,4%,12,16µM*,-11%,18µM*,0%
